The supplement of paper PMC6555819

Columns and labels:
Assay in all cases: PBM binding z-score (relative to random genomic background probes); higher = stronger binding; sequences stand for … in GC…GCGATTGACAGCGTAGAATGAAGG
[1] = tested on: FXR:RXRa (NR concentration 270 nM, RXRa partner concentration 90 nM)
Summary of the method: (§1)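 Ligand-free nuclear receptor dimers were bound for 1 h to custom Agilent 4×180K protein-binding microarrays. Detection used antibodies against each partner (one per run). Binding z-scores rest on regression-normalized fluorescence, with random background probes as the reference.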

[2] = tested on: LXRa:RXRa (NR concentration 270 nM, RXRa partner concentration 90 nM)
Summary of the method: as §1

[3] = tested on: LXRa homodimer (NR concentration 270 nM)
Summary of the method: as §1

[4] = tested on: LXRb:RXRa (NR concentration 270 nM, RXRa partner concentration 90 nM)
Summary of the method: as §1

[5] = tested on: LXRb homodimer (NR concentration 270 nM)
Summary of the method: as §1

[6] = tested on: PPARa:RXRa (NR concentration 270 nM, RXRa partner concentration 90 nM)
Summary of the method: as §1

[7] = tested on: PPARg:RXRa (NR concentration 180 nM, RXRa partner concentration 90 nM)
Summary of the method: as §1

[8] = tested on: PPARg:RXRa 270nM:90nM, anti-RXR (NR concentration 270 nM, RXRa partner concentration 90 nM)
Summary of the method: as §1

[9] = tested on: PPARg:RXRa 30nM:10nM, anti-RXR (NR concentration 30 nM, RXRa partner concentration 10 nM)
Summary of the method: as §1

[10] = tested on: PPARg:RXRa 90nM:30nM, anti-RXR (NR concentration 90 nM, RXRa partner concentration 30 nM)
Summary of the method: as §1

[11] = tested on: PPARg:RXRa DBDmut IVT, anti-RXR (DBD mutation: RXRa K156A/R161A, NR concentration 270 nM, RXRa partner concentration 90 nM)
Summary of the method: as §1

[12] = tested on: PPARg:RXRa IVT, anti-PPARg (NR concentration 270 nM, RXRa partner concentration 90 nM)
Summary of the method: as §1

[13] = tested on: PPARg DBDmut:RXRa IVT, anti-PPARg (DBD mutation: PPARg1 K132A/R137A, NR concentration 270 nM, RXRa partner concentration 90 nM)
Summary of the method: as §1

[14] = tested on: PPARg DBDmut IVT, anti-PPARg (DBD mutation: PPARg1 K132A/R137A, NR concentration 270 nM)
Summary of the method: as §1

[15] = tested on: PPARg homodimer (NR concentration 180 nM)
Summary of the method: as §1

[16] = tested on: PXR:RXRa (NR concentration 270 nM, RXRa partner concentration 90 nM)
Summary of the method: as §1

[17] = tested on: PXR homodimer (NR concentration 270 nM)
Summary of the method: as §1

[18] = tested on: RARa:RXR (NR concentration 270 nM, RXRa partner concentration 90 nM)
Summary of the method: as §1

[19] = tested on: RARa homodimer (NR concentration 270 nM)
Summary of the method: as §1

[20] = tested on: RARb:RXRa (NR concentration 270 nM, RXRa partner concentration 90 nM)
Summary of the method: as §1

Row | Sequence | PBM binding z-score [1] | PBM binding z-score [2] | PBM binding z-score [3] | PBM binding z-score [4] | PBM binding z-score [5] | PBM binding z-score [6] | PBM binding z-score [7] | PBM binding z-score [8] | PBM binding z-score [9] | PBM binding z-score [10] | PBM binding z-score [11] | PBM binding z-score [12] | PBM binding z-score [13] | PBM binding z-score [14] | PBM binding z-score [15] | PBM binding z-score [16] | PBM binding z-score [17] | PBM binding z-score [18] | PBM binding z-score [19] | PBM binding z-score [20]
1 | TAGCCTAGGTCAGGCGGGCCAGTATAGTGTCGGC | 1.07 | 0.958 | -0.477 | 0.401 | -0.892 | 1.55 | 0.363 | 0.51 | -0.814 | -0.109 | 0.604 | 1.7 | -0.617 | -0.515 | -0.227 | 0.158 | -0.632 | 0.923 | -0.619 | 3.16
2 | CCTGCTATGTCAATGGTCAGCTAAAGCAGCTCGC | -0.419 | -0.17 | -0.882 | -0.227 | -0.272 | -0.207 | 0.344 | 1.53 | -0.198 | 0.923 | 0.388 | 0.02 | -1.09 | -1.11 | -0.369 | -0.209 | -0.703 | -0.142 | -0.762 | 0.77
3 | TCTTGTAGATCAGCAAGTTAAGAAAGCTGGCCAA | -0.13 | -0.113 | -0.739 | -0.0484 | -0.743 | 0.316 | -0.599 | 1.24 | 2.5 | 1.78 | 1.5 | 0.0775 | 0.0136 | -0.449 | -0.907 | -0.095 | -0.549 | -0.2 | -0.451 | -0.472
4 | CGAACTAGGTCAAGGACAGTTAATCTCCGCACGC | 3.29 | 2.36 | 0.153 | 1.58 | -0.0529 | 4.46 | 7.29 | 6.38 | 3.78 | 5.73 | 8.24 | 8.35 | 2.25 | 0.939 | 1.62 | 1.5 | 0.185 | 1.87 | 0.669 | 3.76
5 | CGACAAAGTTCAAGGTAACGTAACAGAAAGCAGC | 5.84 | 5.54 | 1.97 | 3.29 | 0.658 | 4.63 | 3.59 | 4.67 | 1.47 | 3.46 | 0.277 | 1.76 | 0.591 | 0.507 | 2.08 | 3.81 | 2.44 | 3.27 | 1.06 | 4.89
6 | CAAACTAGGTCACAGATGTCAAAGTCCGTGCGTA | 3.99 | 3.51 | 0.769 | 2.81 | 0.443 | 5.44 | 8.76 | 7.33 | 5.52 | 7.25 | 8.74 | 8.85 | 3.45 | 2.75 | 2.09 | 2.47 | 0.19 | 3.24 | 1.17 | 4.17
7 | GCGACTGGGGCATTAGCAGGTTACCATAACTTAA | -0.284 | 0.0464 | 0.0141 | 0.936 | -0.458 | 0.973 | 0.712 | 0.609 | -0.0543 | 0.0308 | 3.92 | 2.83 | -0.21 | -0.476 | 0.463 | -0.152 | -0.13 | 0.182 | -0.164 | 0.559
8 | TCATATAGGTAAATAGGTGAAAGTCCGTAAGTTA | 1.38 | 1.32 | 0.298 | 1.06 | -0.103 | 3.79 | 5.17 | 5.12 | 4.83 | 5.34 | 5.74 | 6.26 | 1.25 | 1.38 | 1.18 | 1.13 | 0.363 | 1.44 | 1.54 | 0.905
9 | ATCTCTAGGTAACCATGTTCAGTGAATGCCGAAC | 0.171 | 0.321 | 0.00917 | 0.435 | 0.529 | 0.518 | 0.664 | 0.662 | 0.044 | 0.484 | 3.64 | 2.88 | 0.786 | 1.37 | 0.698 | 0.218 | 0.202 | 0.406 | 0.844 | 0.355
10 | TCGATTAGGTTACCAATGGGGCATTCAGCTTTCT | 0.297 | 1.49 | -0.396 | 1.29 | -0.254 | 1.21 | -0.163 | 1.5 | 2.68 | 2.26 | 2.52 | 1.4 | 0.217 | 0.237 | 0.366 | 0.467 | -0.59 | 0.557 | -0.505 | 1.44
11 | TCTTGTAGATCAATAGAGGTTAAGAAAGTGCGCT | 0.723 | 3.4 | 0.589 | 1.83 | -0.158 | 1.8 | -0.124 | 1.46 | 2.83 | 2.18 | 1.96 | 1.06 | 0.946 | 0.475 | 0.36 | 2.86 | 0.0612 | 1.67 | -0.172 | 0.91
12 | AATACAGTGTCATCGTAGGCCAGAGTACGCACAG | 0.397 | 1.79 | -0.224 | 0.401 | -0.022 | 0.815 | 1.05 | 0.517 | 0.42 | 0.495 | 0.125 | 1.2 | 1.33 | -0.183 | -0.106 | 0.441 | -0.156 | 0.969 | 0.337 | 1.21
13 | CTACCAAGGTAAACAAGGTCGTTGATTACTATTC | 0.877 | 1.37 | 0.268 | 1.56 | -0.376 | 1.57 | 0.314 | 0.42 | -0.128 | 0.258 | 1.19 | 0.986 | -0.194 | 0.206 | 0.169 | 2.25 | 1.6 | 1.75 | 0.382 | 0.851
14 | CCTCGGAGTACAGAAGGTCAGAGCTGTCCGCTTT | 1.75 | 3.22 | 1.46 | 1.54 | -0.164 | 2.02 | -0.0233 | 0.921 | -0.606 | 0.4 | 0.368 | -0.113 | -0.995 | -1.23 | 1.8 | 1.83 | 0.165 | 2.18 | 0.283 | 2.69
